Hits are enriched below; roughly 3.8% of the tested compounds scored in any of these assays.
NTMT1 inh – inhibitors of human N-terminal methyltransferase NTMT1; Potency, µM (top dose mostly 114 µM), for inactives: top-dose activity change, negative = inhibition, hits mostly inhibitors; NTMT1 MTase-Glo SAH luminescence, purified enzyme; actives 2.5% (n = 59,000); Q9BV86; AID 1645870;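 note: potency is the fitted concentration of half-maximal effect; plate controls were DMSO vehicle for no effect and no enzyme for full effect; nearly all actives have a fitted effect of over 65% in size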
B2AR arrestin ag – ADRB2 beta-arrestin recruitment; HTLA Tango cells, beta-arrestin recruitment, luciferase luminescence, 18 h; Potency, µM (highest dose often 46.1 µM), most hits filed as activators; P07550; AID 1347077; 44,000 tested, under 10 active;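 note: potency is the fitted concentration of half-maximal effect; 0% = DMSO and full agonism = EC100 isoproterenol or metaproterenol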
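First, Tango cells carrying beta2-AR and beta-arrestin fusions received compound up to 46 microM. After 18 hr at 37 degrees C, luciferase substrate was added for 15 minutes, then luminescence gave %Activity for curve fitting.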
OvCa metastasis – inhibitors of ovarian cancer cell adhesion and invasion in omental model. SKOV3ip1-GFP adhesion/invasion on 3D omental model, fluorescence. Potency, µM (top dose mostly 45.8 µM), inactives show top-dose activity change, negative = inhibition, actives largely listed as inhibitors. actives 0.1% (n = 46,000). AID 1963576;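 note: potency is the fitted concentration of half-maximal effect; plate controls were DMSO wells for no effect and tomatine positive control wells for full effect; nearly all actives have a fitted effect of over 65% in size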
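qHTS, 4-pt dose (0.36-46 umol/L); SKOV3ip1-GFP, 1,200 cells/well, no FBS; primary omental fibroblast/mesothelial co-culture 48 h pre-grown; 2 h RT + 16 h 37 C; PBS wash, 4% PFA; GFP count 488/509 nm.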
DRV1 agonist – GPR32 (DRV1) agonism, beta-arrestin recruitment. AID 1346428. CHO-K1 GPR32 beta-arrestin PathHunter luminescence, 90 min; zero percent set by DMSO-only wells. activation, % at 76.9 µM. actives 2.5% (n = 48,000);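 active = activation of at least 60% and not above a set upper limit, about 1 call in 100 departs from these limits; inconclusive = activation of 40% to 60%, or above that upper limit; inactive = activation under 40%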; note: 0% is about no effect
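Agonism was scored by beta-Gal fragment complementation (chemiluminescent read, 1 h detection at ambient temperature) reporting beta-arrestin binding to GPR32 in engineered CHO-K1 cells. Compound treatment lasted 90 min at 37 C, normalized to a DMSO basal control.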
TSG101-PTAP inh – inhibitors of HIV-1 PTAP binding to human TSG101, validation; AID 1347069; Potency, µM (doses to about 115 µM), hits mostly inhibitors; 44,000 tested, under 10 active; Q99816; Fluorescence polarization, FITC-PTAP peptide/Tsg101, 20 min; note: potency is the fitted concentration of half-maximal effect; 0% is about no effect
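qHTS FP binding, 20 min r.t.: 10 uM Tsg101 domain + 50 nM FITC-PTAP peptide, pH 7.5 HEPES buffer with TCEP and EDTA.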
GALK inh – GALK (human) enzyme inhibition | recombinant GALK, Kinase-Glo ATP luminescence, 1 h | Potency, µM (series often up to 57.5 µM), for inactives: top-dose activity, negative = inhibition, usual class: inhibitors | 44,000 tested, under 10 active;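 note: plate controls were full GALK reaction for no effect and reaction lacking GALK for full effect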
Target sequence (P51570 whole entry, looked up): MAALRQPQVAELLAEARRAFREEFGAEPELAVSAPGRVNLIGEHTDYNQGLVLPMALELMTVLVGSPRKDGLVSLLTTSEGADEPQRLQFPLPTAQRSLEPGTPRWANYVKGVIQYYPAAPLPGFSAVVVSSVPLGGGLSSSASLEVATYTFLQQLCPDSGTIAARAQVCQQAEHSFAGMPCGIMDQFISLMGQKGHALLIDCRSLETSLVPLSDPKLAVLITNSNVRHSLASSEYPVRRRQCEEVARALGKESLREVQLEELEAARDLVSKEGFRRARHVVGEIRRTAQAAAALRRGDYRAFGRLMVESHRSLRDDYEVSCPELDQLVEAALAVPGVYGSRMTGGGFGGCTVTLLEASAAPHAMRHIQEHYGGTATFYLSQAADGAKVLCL
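5 nM GALK with 35 µM ATP and 100 µM galactose in HEPES pH 8.0, MgCl2, NaCl, DTT, BSA; 1 h RT reaction, remaining ATP detected by Kinase-Glo Plus luminescence after 10 min; qHTS concentration series.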
* marks the source's active call; other numbers are inactive results; i = inactive; u = inconclusive; x = no result shown; ! = not active in a repeat; [ ] = dose if it differs, or a comment. Unless noted, calls come from the whole dose curve; as a rule, active = well fitted curve in the direction sought with a large enough effect; inconclusive = small, poorly fitted or top-dose-only effect, or another doubt; inactive = no such curve, though single readings can be large; an effect the other way counts as inactive or inconclusive.

SMILES	NTMT1 inh	B2AR arrestin ag	OvCa metastasis	DRV1 agonist	TSG101-PTAP inh	GALK inh
CC[C@@]1(O)C(=O)OCc2c1cc1n(c2=O)Cc2c-1nc1cc(F)c(C)c3c1c2[C@@H](N)CC3	0.5%	x	x	x	x	x
Cc1ccc(NC(=O)CSc2nc3ccc(NC(=O)CCc4ccccc4)cc3s2)c(C)c1	12.4%	i	i	-24.5	i	0.7%
CC(C)c1cc(-c2n[nH]c(=O)n2-c2ccc3c(ccn3C)c2)c(O)cc1O	28.2µM*!	x	6.1%	x	x	x
CN(C)CC#CCCC(=O)C(O)(c1ccccc1)C1CCC1 (stereo unspecified)	0.2%[57.5 µM]	x	x	x	x	x
Cc1nc(N2CCCC2)ncc1C(=O)Nc1ccc(OC(F)(F)F)cc1	9.8%	i	-15.9%	39.4	i	-3.9%
COc1ccc(-c2nc(CSc3nncn4c3cc3occc34)c(C)o2)cc1	-20.4%	i	-13.8%	-19.2	i	1.5%
Cc1cc(C)cc(NC(=O)Cn2nnc(C(=O)Nc3cc(C)cc(C)c3)c2N)c1	4.9%	i	u	83.6*	i	7.3%
Cc1csc(NC(=O)c2sc3nc4c(c(C(F)(F)F)c3c2N)CCC4)n1	27.1µM*!	x	19.1%	x	x	x
Cc1ccc(S(=O)(=O)c2nnn3c2nc(Nc2ccc(C(C)C)cc2)c2sccc23)cc1C	-5.0%	i	i	-8.3	i	2.1%
O=C(Cc1nc2ccc(Cl)cc2[nH]1)Nc1ccc(S(=O)(=O)Nc2nccs2)cc1	7.7%[57.5 µM]	x	x	x	x	x
COc1ccc(-c2noc(CN3CCN(c4cccc(Cl)c4)CC3)n2)cc1	u	i	i	15.6	i	6.2%
Cc1ccc2c(c1)-c1c(cnn1CC(=O)N1CCN(c3cc(Cl)ccc3C)CC1)CO2	-14.6%	i	i	-12.2	i	-2.8%
CCCc1ncc(C[n+]2ccccc2C)c(N)n1	35.5µM*	x	x	-5.4	x	x
CC(C)(C)C(=O)OCc1cc(=O)n2nc(C3CCCCC3)sc2n1	0.0%	i	4.5%	79.1*	i	4.8%
COc1ccc(S(=O)(=O)c2c(O)c(C)cc(NS(=O)(=O)c3ccc(Cl)cc3)c2C(C)C)cc1	-0.2%	i	12.0%	10.9	i	-0.7%
O=C(CSc1ncc(CO)n1Cc1ccccc1)Nc1ccc(C(F)(F)F)cc1	14.3%	i	i	117.6*	i	4.9%
CCCNS(=O)(=O)c1ccc2nc(NC(=O)c3ccc(F)cc3)sc2c1	8.91µM*	i	21.8%	-19.1	i	-0.7%
CCOc1ccccc1C1CC(=O)NC(C)=C1C(=O)OCc1ccc(C)cc1 (stereo unspecified)	7.7%	i	8.1%	60.5*	i	-8.1%
O=C(NCCc1ccc(Cl)cc1)c1cc2c(s1)-c1ccccc1OC2	u	i	-10.0%	62.4*	i	-11.3%
COc1ccc(-c2nnc(SCc3cc(=O)c4cc(C)cc(C)c4[nH]3)n2C)cc1	-0.4%	i	-0.5%	u	i	-0.1%
Cc1csc(CNc2ncnc3ccc(-c4ccc5c(c4)OCO5)cc23)n1	-27.4%	x	x	x	x	x
Cc1ncc(CCCN(C)C)cc1Nc1ncc2c(n1)-c1ccc(C(F)(F)F)cc1NC(=S)C2	31.6µM*	x	x	x	x	x
CCc1ccccc1NS(=O)(=O)c1ccc2[nH]cc(C(=O)NC3CCCC3)c(=O)c2c1	3.1%	i	13.6%	106.5*	i	-6.4%
O=S(=O)(c1ccccc1)n1nc(-c2ccc(Cl)cc2)nc1NCc1ccc(F)cc1	-17.6%	i	i	71.6*	i	1.7%
Cc1ccc2c(CNCCc3ccccc3)c(C(=O)O)n(Cc3ccccc3C)c2c1	-3.9%	i	-8.5%	65.5*	i	0.3%
CCCCNC(=O)c1ccc(-c2nc(CS(=O)(=O)c3ccc(C)cc3)c(C)o2)cc1	15.0%	i	0.3%	69.4*	i	-0.2%
COc1ccccc1N(CC(=O)NCCSCc1ccccc1Cl)S(C)(=O)=O	-5.2%	i	i	21.1	i	0.3%
COc1ccccc1N1CCN(CC(O)COc2ccc(C)cc2C(C)(C)C)CC1 (stereo unspecified)	u	i	u	6.0	i	0.0%
COc1ccccc1NC(=O)c1ccc2c(Cl)c3c(nc2c1)CCCC3	-0.2%	i	6.5%	23.9	i	9.4%

From PubChem BioAssay
